These results are taken from ChEMBL document CHEMBL1961873, “Compounds: GSK PKIS; Assays: Nanosyn kinase panel” (2012).

The target of test [1] is Mitogen-activated protein kinase 3 (Homo sapiens) (UniProt P27361). To be noted: at 1 µM.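 Further: values are mean percent inhibition of MAPK3.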
In test [2] the target is SRSF protein kinase 3 (Homo sapiens) (UniProt Q9UPE1). The following applies: at 0.1 µM.
Test [3] shares this target. To be noted: at 1 µM.
For test [4], the target named is Mitogen-activated protein kinase 14 (Homo sapiens) (UniProt Q16539). To be noted: at 0.1 µM.
Sequence of Mitogen-activated protein kinase 14 (Homo sapiens) (Q16539 whole entry): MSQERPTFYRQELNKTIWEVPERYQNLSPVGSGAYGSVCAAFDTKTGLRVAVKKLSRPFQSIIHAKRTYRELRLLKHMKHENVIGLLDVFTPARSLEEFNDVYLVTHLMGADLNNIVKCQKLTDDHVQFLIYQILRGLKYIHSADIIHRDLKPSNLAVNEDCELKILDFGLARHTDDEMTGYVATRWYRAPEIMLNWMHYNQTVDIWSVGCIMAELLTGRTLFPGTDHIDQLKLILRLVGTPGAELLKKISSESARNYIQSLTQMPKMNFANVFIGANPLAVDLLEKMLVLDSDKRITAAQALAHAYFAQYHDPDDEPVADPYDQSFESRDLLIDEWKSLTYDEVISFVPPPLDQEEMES
Test [5] has the same target. The following applies: at 1 µM.
The target of test [6] is Mitogen-activated protein kinase 11 (Homo sapiens) (UniProt Q15759). The following applies: at 0.1 µM.
Sequence of Mitogen-activated protein kinase 11 (Homo sapiens) (Q15759 whole entry): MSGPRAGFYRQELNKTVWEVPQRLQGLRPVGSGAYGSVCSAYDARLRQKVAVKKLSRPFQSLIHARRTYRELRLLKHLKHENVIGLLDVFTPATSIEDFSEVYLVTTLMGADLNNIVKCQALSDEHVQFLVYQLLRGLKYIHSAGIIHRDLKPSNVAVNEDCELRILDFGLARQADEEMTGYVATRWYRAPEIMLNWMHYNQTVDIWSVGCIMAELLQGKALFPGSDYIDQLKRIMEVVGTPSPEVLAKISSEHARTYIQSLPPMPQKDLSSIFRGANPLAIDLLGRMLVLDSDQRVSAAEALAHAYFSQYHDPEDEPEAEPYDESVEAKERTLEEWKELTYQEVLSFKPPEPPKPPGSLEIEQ
For test [7] the target is unchanged. The following applies: at 1 µM.
In test [8] the target is T1, Mitogen-activated protein kinase 13 (Homo sapiens) (UniProt O15264).
T1 sequence (whole entry): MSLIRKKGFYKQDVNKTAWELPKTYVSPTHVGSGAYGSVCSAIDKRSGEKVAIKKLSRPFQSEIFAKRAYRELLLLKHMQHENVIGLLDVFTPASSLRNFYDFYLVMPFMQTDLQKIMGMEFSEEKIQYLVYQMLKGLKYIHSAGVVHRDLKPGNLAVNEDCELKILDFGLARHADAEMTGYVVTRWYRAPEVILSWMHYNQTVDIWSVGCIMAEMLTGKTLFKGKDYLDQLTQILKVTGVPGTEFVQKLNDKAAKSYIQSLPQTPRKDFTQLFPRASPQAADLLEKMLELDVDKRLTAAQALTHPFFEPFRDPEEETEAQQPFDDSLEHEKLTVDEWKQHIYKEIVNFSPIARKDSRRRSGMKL
The following applies: at 0.1 µM.

Test [9] addresses T1, Mitogen-activated protein kinase 13 (Homo sapiens). The following applies: at 1 µM.
The target in test [10] is T2, Mitogen-activated protein kinase 12 (Homo sapiens) (UniProt P53778).
T2 sequence (whole entry): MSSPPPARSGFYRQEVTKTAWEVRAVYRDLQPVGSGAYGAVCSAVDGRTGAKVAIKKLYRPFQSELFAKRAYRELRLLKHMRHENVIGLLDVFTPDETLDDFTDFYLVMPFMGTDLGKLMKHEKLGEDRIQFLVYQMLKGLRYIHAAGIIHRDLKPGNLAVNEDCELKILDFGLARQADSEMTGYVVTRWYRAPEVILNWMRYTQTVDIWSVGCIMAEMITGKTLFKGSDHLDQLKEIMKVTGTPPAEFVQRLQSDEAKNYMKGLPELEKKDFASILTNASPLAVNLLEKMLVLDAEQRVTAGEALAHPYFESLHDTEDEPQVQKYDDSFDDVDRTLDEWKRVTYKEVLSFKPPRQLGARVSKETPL
The following applies: at 0.1 µM.

The target of test [11] is T2, Mitogen-activated protein kinase 12 (Homo sapiens). To be noted: at 1 µM.
In test [12] the target is SRSF protein kinase 1 (Homo sapiens) (UniProt Q96SB4). To be noted: at 0.1 µM.
Sequence of SRSF protein kinase 1 (Homo sapiens) (Q96SB4 whole entry): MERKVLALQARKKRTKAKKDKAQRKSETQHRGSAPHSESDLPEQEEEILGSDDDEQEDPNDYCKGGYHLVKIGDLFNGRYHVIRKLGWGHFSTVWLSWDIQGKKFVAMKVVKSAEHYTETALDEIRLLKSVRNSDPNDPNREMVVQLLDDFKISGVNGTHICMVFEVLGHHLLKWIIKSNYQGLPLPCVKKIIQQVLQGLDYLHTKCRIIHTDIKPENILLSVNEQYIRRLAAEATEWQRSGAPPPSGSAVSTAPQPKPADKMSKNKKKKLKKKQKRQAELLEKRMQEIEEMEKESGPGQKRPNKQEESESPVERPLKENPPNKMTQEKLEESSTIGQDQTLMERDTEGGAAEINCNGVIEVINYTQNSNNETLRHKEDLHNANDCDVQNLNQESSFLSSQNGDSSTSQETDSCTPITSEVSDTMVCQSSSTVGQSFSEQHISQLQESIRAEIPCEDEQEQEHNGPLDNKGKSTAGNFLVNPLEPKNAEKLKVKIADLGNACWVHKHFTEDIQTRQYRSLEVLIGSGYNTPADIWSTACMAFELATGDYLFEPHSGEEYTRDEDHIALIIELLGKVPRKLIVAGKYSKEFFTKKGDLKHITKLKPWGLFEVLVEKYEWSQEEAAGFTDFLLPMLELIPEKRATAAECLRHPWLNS
Test [13] has the same target. To be noted: at 1 µM.
Test [14] deals with Phosphatidylinositol 4,5-bisphosphate 3-kinase catalytic subunit alpha isoform (Homo sapiens) (UniProt P42336). To be noted: at 0.1 µM.
Sequence of Phosphatidylinositol 4,5-bisphosphate 3-kinase catalytic subunit alpha isoform (Homo sapiens) (P42336 whole entry, canonical isoform): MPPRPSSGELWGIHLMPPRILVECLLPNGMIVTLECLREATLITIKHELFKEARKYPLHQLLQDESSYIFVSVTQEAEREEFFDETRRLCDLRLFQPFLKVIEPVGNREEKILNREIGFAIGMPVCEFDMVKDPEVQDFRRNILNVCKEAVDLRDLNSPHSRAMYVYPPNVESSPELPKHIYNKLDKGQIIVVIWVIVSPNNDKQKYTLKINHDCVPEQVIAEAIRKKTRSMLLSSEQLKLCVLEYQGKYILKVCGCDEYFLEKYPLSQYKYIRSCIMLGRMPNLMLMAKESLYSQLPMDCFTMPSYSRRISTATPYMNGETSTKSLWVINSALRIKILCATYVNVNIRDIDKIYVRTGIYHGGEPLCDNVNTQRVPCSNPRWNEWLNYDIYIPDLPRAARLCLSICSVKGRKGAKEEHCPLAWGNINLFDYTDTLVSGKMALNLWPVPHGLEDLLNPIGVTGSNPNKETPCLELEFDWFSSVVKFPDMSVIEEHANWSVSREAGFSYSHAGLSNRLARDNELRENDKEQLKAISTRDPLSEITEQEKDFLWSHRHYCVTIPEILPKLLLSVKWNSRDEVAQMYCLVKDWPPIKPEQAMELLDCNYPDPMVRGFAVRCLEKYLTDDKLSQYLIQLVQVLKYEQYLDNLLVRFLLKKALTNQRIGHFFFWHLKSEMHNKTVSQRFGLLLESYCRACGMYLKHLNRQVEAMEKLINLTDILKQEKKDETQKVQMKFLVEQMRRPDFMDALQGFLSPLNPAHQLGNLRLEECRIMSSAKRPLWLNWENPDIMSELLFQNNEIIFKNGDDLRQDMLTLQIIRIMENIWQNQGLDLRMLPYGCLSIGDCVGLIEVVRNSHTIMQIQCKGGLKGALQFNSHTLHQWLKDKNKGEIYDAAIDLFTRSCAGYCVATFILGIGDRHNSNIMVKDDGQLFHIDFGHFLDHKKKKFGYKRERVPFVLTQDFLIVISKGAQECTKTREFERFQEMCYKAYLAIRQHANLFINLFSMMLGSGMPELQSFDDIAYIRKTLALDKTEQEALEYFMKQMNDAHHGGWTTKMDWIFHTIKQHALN
The target is the same in test [15]. The following applies: at 1 µM.
In test [16] the target is T3, Phosphatidylinositol 4,5-bisphosphate 3-kinase catalytic subunit delta isoform (Homo sapiens) (UniProt O00329).
T3 sequence (whole entry): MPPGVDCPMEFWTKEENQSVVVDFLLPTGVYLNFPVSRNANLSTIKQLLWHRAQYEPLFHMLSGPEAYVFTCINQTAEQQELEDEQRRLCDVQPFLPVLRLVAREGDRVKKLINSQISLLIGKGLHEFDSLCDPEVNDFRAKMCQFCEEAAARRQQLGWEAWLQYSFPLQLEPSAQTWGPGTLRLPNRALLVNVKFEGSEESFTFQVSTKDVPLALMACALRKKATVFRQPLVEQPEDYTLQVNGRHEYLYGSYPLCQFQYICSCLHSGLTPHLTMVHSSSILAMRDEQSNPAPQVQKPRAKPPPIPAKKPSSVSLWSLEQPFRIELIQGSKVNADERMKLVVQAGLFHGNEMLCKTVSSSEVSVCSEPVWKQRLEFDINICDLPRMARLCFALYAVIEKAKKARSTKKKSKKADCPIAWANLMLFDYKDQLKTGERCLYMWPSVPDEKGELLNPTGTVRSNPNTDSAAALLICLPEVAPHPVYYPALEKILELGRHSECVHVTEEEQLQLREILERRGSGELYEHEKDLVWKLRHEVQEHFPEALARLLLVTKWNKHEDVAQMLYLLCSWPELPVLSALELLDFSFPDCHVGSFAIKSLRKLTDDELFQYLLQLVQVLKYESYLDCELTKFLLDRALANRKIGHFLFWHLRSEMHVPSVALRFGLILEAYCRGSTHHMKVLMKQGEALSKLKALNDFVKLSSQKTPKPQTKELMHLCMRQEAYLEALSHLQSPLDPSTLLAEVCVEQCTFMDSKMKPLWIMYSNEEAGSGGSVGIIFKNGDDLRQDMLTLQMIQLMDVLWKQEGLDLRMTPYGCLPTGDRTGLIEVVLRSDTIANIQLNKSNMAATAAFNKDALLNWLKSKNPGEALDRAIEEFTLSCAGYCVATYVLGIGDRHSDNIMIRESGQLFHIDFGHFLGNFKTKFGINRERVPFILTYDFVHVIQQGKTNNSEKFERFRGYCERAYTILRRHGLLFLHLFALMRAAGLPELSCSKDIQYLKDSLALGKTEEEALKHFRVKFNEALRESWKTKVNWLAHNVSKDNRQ
The following applies: at 0.1 µM.

Test [17] addresses T3, Phosphatidylinositol 4,5-bisphosphate 3-kinase catalytic subunit delta isoform (Homo sapiens). To be noted: at 1 µM.
The target in test [18] is Phosphatidylinositol 4-kinase beta (Homo sapiens) (UniProt Q9UBF8). The following applies: at 0.1 µM.
Sequence of Phosphatidylinositol 4-kinase beta (Homo sapiens) (Q9UBF8 2-816 limits assumed): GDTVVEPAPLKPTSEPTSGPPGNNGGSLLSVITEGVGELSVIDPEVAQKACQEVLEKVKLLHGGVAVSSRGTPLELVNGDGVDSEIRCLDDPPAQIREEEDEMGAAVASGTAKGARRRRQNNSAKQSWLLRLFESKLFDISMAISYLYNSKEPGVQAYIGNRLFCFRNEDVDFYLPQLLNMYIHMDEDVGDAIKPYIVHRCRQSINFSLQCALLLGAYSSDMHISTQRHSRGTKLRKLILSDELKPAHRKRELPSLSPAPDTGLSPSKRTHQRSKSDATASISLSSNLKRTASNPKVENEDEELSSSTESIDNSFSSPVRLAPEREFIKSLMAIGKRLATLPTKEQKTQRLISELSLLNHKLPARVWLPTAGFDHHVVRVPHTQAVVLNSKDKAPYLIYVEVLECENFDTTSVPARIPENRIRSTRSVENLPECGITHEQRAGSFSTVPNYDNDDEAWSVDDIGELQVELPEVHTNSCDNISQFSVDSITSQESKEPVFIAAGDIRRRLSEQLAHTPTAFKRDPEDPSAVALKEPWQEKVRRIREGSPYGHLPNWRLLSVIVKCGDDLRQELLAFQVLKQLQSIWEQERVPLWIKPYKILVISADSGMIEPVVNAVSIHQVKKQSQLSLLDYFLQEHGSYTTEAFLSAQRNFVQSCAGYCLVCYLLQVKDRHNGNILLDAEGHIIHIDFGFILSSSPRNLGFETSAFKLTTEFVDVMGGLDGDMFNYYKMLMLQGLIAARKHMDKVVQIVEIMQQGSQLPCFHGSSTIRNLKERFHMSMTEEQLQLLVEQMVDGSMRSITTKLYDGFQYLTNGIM
The target is the same in test [19]. To be noted: at 1 µM.
Test [20] addresses Sphingosine kinase 1 (Homo sapiens) (UniProt Q9NYA1). The following applies: at 0.1 µM.

Sequence of Sphingosine kinase 1 (Homo sapiens) (Q9NYA1 whole entry): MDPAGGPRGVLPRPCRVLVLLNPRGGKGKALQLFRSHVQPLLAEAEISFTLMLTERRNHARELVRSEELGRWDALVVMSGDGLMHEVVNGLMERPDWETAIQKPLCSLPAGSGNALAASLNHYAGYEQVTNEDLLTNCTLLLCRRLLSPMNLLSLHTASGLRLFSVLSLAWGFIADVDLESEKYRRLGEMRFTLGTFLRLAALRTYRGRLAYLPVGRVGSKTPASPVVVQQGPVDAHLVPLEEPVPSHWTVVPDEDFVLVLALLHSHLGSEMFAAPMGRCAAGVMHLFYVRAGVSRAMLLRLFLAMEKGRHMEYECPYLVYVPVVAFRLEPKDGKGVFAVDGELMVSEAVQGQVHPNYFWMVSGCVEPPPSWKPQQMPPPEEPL
Sequence of SRSF protein kinase 3 (Homo sapiens) (Q9UPE1 whole entry): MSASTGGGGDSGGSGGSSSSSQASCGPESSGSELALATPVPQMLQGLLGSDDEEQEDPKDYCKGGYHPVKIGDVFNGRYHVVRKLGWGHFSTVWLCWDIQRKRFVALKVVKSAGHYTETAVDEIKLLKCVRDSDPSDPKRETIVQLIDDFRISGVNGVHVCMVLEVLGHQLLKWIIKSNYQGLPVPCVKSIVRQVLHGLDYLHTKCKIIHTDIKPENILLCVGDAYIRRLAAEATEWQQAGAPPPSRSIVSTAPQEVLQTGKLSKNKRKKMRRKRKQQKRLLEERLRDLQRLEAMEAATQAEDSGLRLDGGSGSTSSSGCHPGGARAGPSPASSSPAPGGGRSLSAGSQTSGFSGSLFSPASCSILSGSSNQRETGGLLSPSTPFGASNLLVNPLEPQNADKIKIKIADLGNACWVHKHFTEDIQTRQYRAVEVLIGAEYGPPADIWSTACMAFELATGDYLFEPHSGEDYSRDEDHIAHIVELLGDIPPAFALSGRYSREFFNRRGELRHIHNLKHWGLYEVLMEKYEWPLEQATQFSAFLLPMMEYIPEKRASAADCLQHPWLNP
Sequence of Mitogen-activated protein kinase 3 (Homo sapiens) (P27361 whole entry): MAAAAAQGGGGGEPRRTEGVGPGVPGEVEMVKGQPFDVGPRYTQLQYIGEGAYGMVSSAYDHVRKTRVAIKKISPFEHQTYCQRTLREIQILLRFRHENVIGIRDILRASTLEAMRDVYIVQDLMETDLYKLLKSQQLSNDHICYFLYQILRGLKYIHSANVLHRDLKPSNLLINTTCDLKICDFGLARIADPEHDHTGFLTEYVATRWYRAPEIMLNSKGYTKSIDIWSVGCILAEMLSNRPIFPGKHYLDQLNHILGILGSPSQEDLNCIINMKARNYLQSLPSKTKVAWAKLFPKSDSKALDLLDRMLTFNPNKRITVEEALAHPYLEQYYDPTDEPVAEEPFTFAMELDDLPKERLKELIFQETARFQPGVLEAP

Usually inhibition stands for the relative decrease from the control value, in per cent. For `CNC(=O)c1cncc(/C=C/c2ccccc2Cl)c1`, the inhibition was 2.18% in [1]; -0.92% in test [2]; 2.45% in test [3]; -6.55% in test [4]; -0.16% in test [5]; 2.14% in [6]. Also, the inhibition in [7] was 2.01%; in test [8], 1.17%; in [9] it was -0.14%; in [10] it was -1.75%; in [11] it was -0.18%; in [12], 0.65%. The inhibition in test [13] came to 3.33%; in [14] it was 1.22%; in test [15] it was 1.59%; in [16], 0.5%; in test [17], 0.38%; in test [18], 3.54%. Moreover, the inhibition worked out at 1.28% in [19] and 0.48% in [20].
As for `NS(=O)(=O)c1ccc(N/N=C2\C(=O)Nc3ccc4ncccc4c32)cc1`, the inhibition is 30.9% in test [1]; -0.65% in test [2]; -0.87% in test [3]; 0.75% in test [4]; 12.3% in [5]; 7.81% in [6]. The inhibition in [7] was 26.7%; in [8] it was 0.25%; in test [9] it was 10%; in [10], 3.34%; in test [11] it was 18.9%; in test [12] it was -3.05%. Further, the inhibition was -3.18% in test [13]; 1.35% in [14]; 7.38% in test [15]; 1.9% in [16]; 8.23% in test [17]; 1.16% in [18]. Also, the inhibition in test [19] was 0.49%; in test [20], -2.17%.
With `Cc1ccc(O)cc1Nc1ccnc2cc(-c3ccccn3)ccc12`, the inhibition was 4.04% in [1]; 1.4% in test [2]; 0.54% in test [3]; 13.9% in test [4]; 58.8% in test [5]; 4.81% in test [6]. In addition, the inhibition is 9.25% in test [7]; 5.51% in [8]; 2.99% in test [9]; 1.52% in [10]; 3% in [11]; -1.63% in [12]. The inhibition was -2.47% in test [13]; 2.72% in [14]; 7.92% in test [15]; 2.39% in test [16]; 15.8% in [17]; -2.37% in test [18]. In addition, the inhibition in test [19] was -0.81%; in test [20] it was 0%.
On to `COc1cc(/C=N/Nc2ncnc3[nH]ncc23)ccc1O`, for which the inhibition in test [1] is 6.69%; in test [2] it was 0.77%; in test [3], 1.87%; in test [4], 7.26%; in test [5], 6.91%; in test [6], 4.13%. The inhibition in test [7] is 4.56%; in test [8], 1.51%; in test [9], 5.72%; in test [10] it was 0.15%; in test [11], 2.2%; in test [12], -1.89%. The inhibition in test [13] is 2.08%; in [14], 10.2%; in [15], 44.2%; in test [16] it was 3.6%; in test [17] it was 20.3%; in test [18] it was 6.86%. Moreover, the inhibition in test [19] was 30.9%; in test [20], -1.46%.
In the case of `CNC(=O)c1cccc(C#Cc2cncnc2Nc2ccc(OCc3cccc(F)c3)c(Cl)c2)c1`, the inhibition in test [1] was 0.63%; in test [2], -4.28%; in test [3], -0.55%; in [4] it was -0.67%; in [5] it was 3.2%; in [6], 1.64%. The inhibition is 1.73% in test [7]; -0.77% in test [8]; -0.49% in [9]; 0.07% in test [10]; -0.21% in test [11]; -1.88% in test [12]. Also, the inhibition is 0.32% in test [13]; 0.38% in test [14]; -2.56% in test [15]; 0.74% in test [16]; -1.1% in test [17]; 1.78% in test [18]. Moreover, the results for the inhibition in [19] and in test [20] were 1.45% and 0.36%, respectively.
On to `COc1cc2c(cc1Nc1nc(Nc3ccsc3C(N)=O)c3cc[nH]c3n1)N(C(=O)CN(C)C)CCC2(C)C`, for which the inhibition in [1] is 3.62%; in test [2] it was 0.09%; in test [3], 3.51%; in test [4], 4.03%; in test [5], 10.7%; in test [6], 5.19%. Further, the inhibition in test [7] is 8.81%; in test [8], 2.03%; in test [9], 9.12%; in test [10], 1.64%; in [11], 4.23%; in test [12] it was -1.82%. Further, the inhibition in test [13] is 15.8%; in test [14] it was 4.65%; in test [15], 5.27%; in test [16] it was 2.82%; in test [17], 13.9%; in test [18], -0.32%. Moreover, the inhibition in test [19] is -1.38%; in [20], 3.22%.
In the case of `CCn1c(-c2nonc2N)nc2c(C#CC(C)(C)O)nc(OC[C@H](N)c3ccccc3)cc21`, the inhibition in test [1] is 2.26%; in test [2], 3.21%; in [3], -2.11%; in test [4], 4.73%; in test [5], 7.11%; in test [6] it was 3.41%. Also, the inhibition in test [7] was 4.89%; in [8] it was 1.8%; in test [9], 1.9%; in test [10] it was 2.38%; in [11] it was 3.95%; in test [12], -2.57%. Moreover, the inhibition was -1.89% in test [13]; 1.03% in test [14]; 1.06% in test [15]; 0.44% in test [16]; 1.52% in test [17]; -2.33% in [18]. Besides, the values for the inhibition in test [19] and in test [20] were 0.6% and 0.65%, respectively.
